Assay outcomes deposited in PubChem by National Center for Advancing Translational Sciences (NCATS).
The list is not random: actives were taken first. Their share in the collection is about 4.8%.
USP2a inh: blocks human ubiquitin-specific protease USP2a; O75604; USP2 core, Ub-CHOP2 coupled fluorogenic reporter, 485/531; Potency, µM (titrated, usually from 38.3 µM), inactives show at the top dose activity change, negative = inhibition, hits mostly inhibitors; hit rate 0.01% among 330,000; AID 463254;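 note: potency is the fitted concentration of half-maximal effect; plate controls were DMSO wells for no effect and full inhibition by NEM control for full effect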
Target sequence (O75604 whole entry, looked up): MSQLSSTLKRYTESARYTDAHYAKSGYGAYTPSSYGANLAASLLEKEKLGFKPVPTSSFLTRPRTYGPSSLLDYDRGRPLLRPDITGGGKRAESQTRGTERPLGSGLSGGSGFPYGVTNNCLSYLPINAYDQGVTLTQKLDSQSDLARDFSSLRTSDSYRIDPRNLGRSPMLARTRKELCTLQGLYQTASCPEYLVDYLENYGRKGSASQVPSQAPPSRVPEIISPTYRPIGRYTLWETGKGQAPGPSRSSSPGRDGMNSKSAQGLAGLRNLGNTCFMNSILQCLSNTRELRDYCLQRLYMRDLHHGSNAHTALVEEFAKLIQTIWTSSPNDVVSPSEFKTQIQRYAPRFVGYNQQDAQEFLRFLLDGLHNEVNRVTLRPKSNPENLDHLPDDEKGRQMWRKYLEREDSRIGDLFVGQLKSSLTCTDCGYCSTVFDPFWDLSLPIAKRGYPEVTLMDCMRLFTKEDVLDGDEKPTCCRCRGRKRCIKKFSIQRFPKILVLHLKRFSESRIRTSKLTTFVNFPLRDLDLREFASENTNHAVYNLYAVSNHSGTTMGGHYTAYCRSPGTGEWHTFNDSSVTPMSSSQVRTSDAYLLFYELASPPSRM
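Deubiquitinase activity read as fluorescence (485/531 nm) after Ub-CHOP2 cleavage activates the enterokinase reporter on its substrate; USP2 core 10nM, Ub-CHOP2 and substrate 25nM each, 30min compound preincubation then 60min RT; data normalized to NEM, curves fitted.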
ATXN viability: cell viability loss in ATXN counter-screen | hit rate 0.49% among 400,000 | Potency, µM (top dose mostly 56.7 µM), hits mostly cytotoxic | AID 651635 | S2 cells (HEK-293 line with an ATXN2-luciferase reporter) viability, CellTiter-Fluor protease fluorescence, 24 h; note: potency is the fitted concentration of half-maximal effect; nearly all actives have a fitted effect of over 40% in size
USP1-UAF1 inh: blocks the human USP1/UAF1 deubiquitinase complex; O94782; Potency, µM (titrated, usually from 57.1 µM), for inactives: at the top dose activity change, negative = inhibition, hits mostly inhibitors; hit rate 0.23% among 390,000; recombinant USP1/UAF1, Ub-Rhodamine cleavage fluorescence; note: potency is the fitted concentration of half-maximal effect; % is set by controls: 0 for no effect and ±100 for the full control effect; nearly all actives have a fitted effect of over 60% in size
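USP1/UAF1 complex at 1 nM was preincubated with compound for 15 min at room temperature, then Ub-Rho substrate (150nM final) was added. Fluorescence (480/540 nm) was read kinetically, 6 reads every 60 seconds.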
ATXN2 expr inh: inhibitors of ATXN2 expression | HEK-293 ATXN2-luciferase reporter, luminescence, 24 h | Potency, µM (highest dose often 57 µM), without a hit: at the highest dose activity change, negative = inhibition, actives largely listed as inhibitors | hit rate 0.72% among 360,000; note: potency is the fitted concentration of half-maximal effect; % is set by controls: 0 for no effect and ±100 for the full control effect; nearly all actives have a fitted effect of over 55% in size
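qHTS (up to 57 uM final) was run with 24 h compound exposure of reporter cells at 37 °C. Each well was multiplexed: SteadyGlo luminescence measured ATXN2-luciferase expression after a fluorogenic Gly-Phe-AFC viability readout (25 uM final).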
IL1B secr inh: inhibitors of inflammasome signaling (IL-1 beta secretion); THP-1 LPS/ATP IL-1B secretion, AlphaLISA, 16 h; hits give low values; activity change, % at 57.5 µM; hit rate 4.7% among 360,000; in the data active = activity change below about -50%; inconclusive = mostly about -30% to -49%; note: % is set by controls: 0 for no effect and ±100 for the full control effect
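THP-1 cells pretreated 1 hr with compounds (up to 57.5 uM final), then stimulated with LPS (250 ng/mL final) plus ATP (1.25 mM final); secreted IL-1B measured by AlphaLISA after 16 hr, decreased signal indicating inhibition.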
Active calls of the source: *. Unless noted, calls come from the whole dose curve; as a rule, active = well fitted curve in the direction sought with a large enough effect; inconclusive = small, poorly fitted or top-dose-only effect, or another doubt; inactive = no such curve, though single readings can be large; an effect the other way counts as inactive or inconclusive.

`COc1cccc(C2c3[nH]c4ccccc4c3C[C@H]3C(=O)N(C4CCN(Cc5ccccc5)CC4)CC(=O)N23)c1` (stereo partly drawn) gave USP2a inh -1%, ATXN viability inactive, USP1-UAF1 inh -9%, ATXN2 expr inh -37% and IL1B secr inh -58*.
`O=C(COC(=O)c1ccc(S(=O)(=O)C(F)F)cc1)Nc1cccnc1Cl` gave USP2a inh 0%, ATXN viability inactive, USP1-UAF1 inh 1%, ATXN2 expr inh -12% and IL1B secr inh 1.
`CCOC(=O)c1ccccc1NC(=O)c1c(F)c(F)c(F)c(F)c1F` gave USP2a inh -1%, ATXN viability inactive, USP1-UAF1 inh -14%, ATXN2 expr inh -19% and IL1B secr inh -69*.
`O=C(CNC(=O)c1ccc2c(c1)OCO2)N/N=C(Br)/C=C/c1ccccc1` gave USP2a inh 0%, ATXN viability inconclusive, USP1-UAF1 inh -15%, ATXN2 expr inh inconclusive and IL1B secr inh -61*.
For CNC(=O)c1cc(Oc2ccc(NC(=O)Nc3ccc(Cl)c(C(F)(F)F)c3)c(F)c2)ccn1 the results were ATXN2 expr inh 19µM*.
O=C(CSc1nc2ccccc2o1)N1N=C(c2cccs2)CC1c1ccc(F)cc1 (stereo not drawn) was read as USP2a inh -3%, ATXN viability inactive, USP1-UAF1 inh -24%, ATXN2 expr inh -14% and IL1B secr inh 15.
Screening CC1CN(C(=O)c2ccc(-c3cccc(C(F)(F)F)c3)o2)CC(C)O1 (stereo not drawn) returned USP2a inh 0%, ATXN viability inactive, USP1-UAF1 inh -9%, ATXN2 expr inh -27% and IL1B secr inh -56*.
For N#Cc1nc(-c2cccc3ccccc23)oc1NCC#CCOC(=O)c1cccs1 the results were USP2a inh -3%.
`C[C@@H]1C(=O)O[C@H]2CC34[C@H]5C[C@@H](C(C)(C)C)C36[C@H](OC(=O)[C@@H]6O)O[C@@]4(C(=O)O5)[C@]21O` (stereo partly drawn) gave ATXN2 expr inh 0%.
Screening CCCn1nc(NC(=O)c2ccco2)c2cc3cc(C)ccc3nc21 returned USP2a inh 3%, USP1-UAF1 inh -26%, ATXN2 expr inh 18% and IL1B secr inh 0.
`CCCC(O)(c1ccc(Br)cc1)C(CN1CCOCC1)c1ccc(Cl)cc1` (stereo not drawn) gave USP2a inh 4%, ATXN viability inactive, USP1-UAF1 inh -10%, ATXN2 expr inh -11% and IL1B secr inh -84*.
For COc1ccc(-c2ccc(/C=C(\NC(=O)c3ccccc3)C(=O)N3CCOCC3)o2)cc1 the results were USP2a inh 0%, ATXN viability inconclusive, USP1-UAF1 inh -7%, ATXN2 expr inh inconclusive and IL1B secr inh -57*.
For O=C1S/C(=C/c2ccc(N3CCOCC3)o2)C(=O)N1Cc1ccc(F)cc1 the results were USP2a inh 1%, ATXN viability inactive, USP1-UAF1 inh 14µM*, ATXN2 expr inh -25% and IL1B secr inh -22.
`O=C(c1ccco1)N(CCCN1CCOCC1)c1nc(-c2ccc(Cl)cc2)cs1` gave USP2a inh -3%, ATXN viability inactive, USP1-UAF1 inh -18%, ATXN2 expr inh inconclusive and IL1B secr inh inconclusive.
Screening CCN(CC)c1ncnc2c1ncn2[C@H]1CN(Cc2ccc(-c3ccccc3)cc2)C[C@@H](CO)O1 returned ATXN viability inactive, ATXN2 expr inh inconclusive and IL1B secr inh -54*.
Screening CCN1/C(=C/c2ccc3cc(C)ccc3[n+]2CC)Sc2ccccc21 returned USP2a inh -2%, USP1-UAF1 inh -23% and IL1B secr inh -100*.
`O=C(c1ccc(C(F)(F)F)cc1)N1CCC(=O)N(C(COCc2ccccc2)Cc2ccccc2)CC1` (stereo not drawn) gave USP2a inh -9%, ATXN viability inconclusive, USP1-UAF1 inh -23%, ATXN2 expr inh inconclusive and IL1B secr inh -55*.
O=c1c2ccccc2nc(/C=C/c2ccccc2)n1CCCO was read as USP2a inh 2%, ATXN viability inactive, USP1-UAF1 inh -27%, ATXN2 expr inh 4% and IL1B secr inh -17.
Screening O=C(Nc1cccc(Cl)c1)N1CCN2C(=O)c3ccccc3C12c1ccccc1 (stereo not drawn) returned USP2a inh -7%, ATXN viability inconclusive, USP1-UAF1 inh -24%, ATXN2 expr inh -24% and IL1B secr inh -58*.
`NC(c1csc(Nc2ccc(C(=O)c3ccccc3)cc2)n1)c1ccccc1Cl` (stereo not drawn) gave ATXN viability inactive, ATXN2 expr inh inconclusive and IL1B secr inh -7.
For COc1ccc(-c2nc(CSCC(=O)NCCCN3CCCC3=O)c(C)o2)cc1 the results were USP2a inh -1%, ATXN viability inactive, USP1-UAF1 inh -3%, ATXN2 expr inh -13% and IL1B secr inh 0.
Screening Cc1cc2nc(-c3ccccc3)c(Cc3cccc(Cl)c3)n2c(C)c1Br returned ATXN viability inconclusive, ATXN2 expr inh -17% and IL1B secr inh 24.
For COc1ccc(-c2nc3cc(C)c(Br)c(C)n3c2Cc2ccsc2)cc1OC the results were ATXN viability inactive, ATXN2 expr inh -3% and IL1B secr inh 4.
For CCOc1ccccc1CNc1ncnc2c1nc1n2CCCC1 the results were USP1-UAF1 inh -25%.
`Cc1ccc(C)c(Cn2c3ccccc3c3cnn(CC(=O)NCCCN4CCOCC4)c(=O)c32)c1` gave USP2a inh -1%, ATXN viability inactive, USP1-UAF1 inh -20%, ATXN2 expr inh inconclusive and IL1B secr inh -55*.
For Cc1cc(Cl)c(OCCCn2ccnc2)c(Br)c1 the results were USP2a inh 4%, ATXN viability inconclusive, USP1-UAF1 inh -14%, ATXN2 expr inh -31% and IL1B secr inh -72*.
For COc1ccc(C(=O)Nc2cccc(NC(=O)c3cccs3)c2)cc1OC the results were USP2a inh 0%, ATXN viability inactive, USP1-UAF1 inh -14%, ATXN2 expr inh -21% and IL1B secr inh inconclusive.
For Cc1cccc(CN2CCc3nnc(C(C)NC(=O)C4CCOCC4)n3CC2)c1 (stereo not drawn) the results were ATXN viability inactive.
